Results filed as inconclusive are left out. The source made the active and inactive calls. How the source made its calls: active means hit-call score of the fitted dose curve at least 0.9, where 1 is the maximum; inconclusive means response in the unintended direction; inactive means score below 0.9.
Experiments:
[1] = TOX21_p53_BLA_p2_viability: Viability Assessment in the Tox21 HCT-116 p53 Agonism Beta-lactamase Assay, Phase 2 (AID 2283591);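 further: actives lower the ATP signal meaning cytotoxicity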
Procedure, shortened: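 HCT116 p53-bla cells, 4000/well, dosed after 5 h plating (217-fold dilution of DMSO stocks) and incubated 16 h at 37C. Viability taken as cellular ATP by CellTiter-Glo luminescence after 30 min RT; signal loss marks cytotoxicity.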

[2] = target: Cellular tumor antigen p53 (Homo sapiens) (UniProt P04637); assay: TOX21_p53_BLA_p2_ratio: Tox21 HCT-116 p53 Agonism Beta-lactamase Assay, Ratio, Phase 2 (AID 2283592)
Procedure, shortened: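 First, HCT116 reporter cells settle for 5 h at 37C. Next, DMSO compound solutions are pinned in (217-fold dilution) and left 16 h. Finally, CCF4-AM substrate is loaded 2 h at room temperature and the 460/530 nm ratio read.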

[3] = TOX21_p53_BLA_p3_viability: Viability Assessment in the Tox21 HCT-116 p53 Agonism Beta-lactamase Assay, Phase 3 (AID 2283593);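 further: cells exposed to compound for 16 h before reading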
Procedure, shortened: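 HCT116 cells, 4000/well, dosed 5 h after plating by pin transfer (217-fold dilution from DMSO stock) and incubated 16 h at 37C, 5% CO2. Viability read as ATP luminescence with CellTiter-Glo after 30 min at room temperature.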

[4] = target: Cellular tumor antigen p53 (Homo sapiens) (UniProt P04637); assay: TOX21_p53_BLA_p3_ratio: Tox21 HCT-116 p53 Agonism Beta-lactamase Assay, Ratio, Phase 3 (AID 2283596)
Procedure, shortened: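 Cells were seeded at 4000/well, rested 5 h at 37C, then dosed with DMSO compound solutions (217-fold dilution) for 16 h. CCF4-AM substrate was loaded for 2 h at room temperature, and the 460/530 nm emission ratio was fitted for gain of signal versus DMSO.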

[5] = TOX21_p53_BLA_p4_viability: Viability Assessment in the Tox21 HCT-116 p53 Agonism Beta-lactamase Assay, Phase 4 (AID 2283597);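 further: hits lower the luminescence signal meaning cytotoxicity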
Procedure, shortened: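 4000 HCT116 cells per well; 5 h attachment; compounds from DMSO, 217-fold dilution; 16 h at 37C. Then CCF4-AM, 2 h RT, followed by CellTiter-Glo, 30 min RT, luminescence. Decrease = cytotoxicity.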

[6] = target: Cellular tumor antigen p53 (Homo sapiens) (UniProt P04637); assay: TOX21_p53_BLA_p5_ratio: Tox21 HCT-116 p53 Agonism Beta-lactamase Assay, Ratio, Phase 5 (AID 2283599)
Procedure, shortened: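 HCT-116 p53-bla cells (4000/well) plated 5 h, dosed with compound (217-fold DMSO dilution) for 16 h at 37 C; CCF4-AM substrate 2 h at room temperature. Activity is the 460/530 nm emission ratio (405 nm excitation), fitted in gain-of-signal direction versus DMSO.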

[7] = TOX21_p53_BLA_p5_viability: Viability Assessment in the Tox21 HCT-116 p53 Agonism Beta-lactamase Assay, Phase 5 (AID 2283600)
Procedure, shortened: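 Decreased CellTiter-Glo luminescence denotes lost viability. Exposure: 16 h at 37C, 5% CO2, with compounds from DMSO stocks diluted 217-fold in wells of 4000 cells.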

[8] = target: Cellular tumor antigen p53 (Homo sapiens) (UniProt P04637); assay: TOX21_p53_BLA_p4_ratio: Tox21 HCT-116 p53 Agonism Beta-lactamase Assay, Ratio, Phase 4 (AID 2283601)
Procedure, shortened: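 HCT-116 p53 beta-lactamase reporter cells (4000/well) preincubated 5 h, then compound (217-fold dilution of DMSO stock) for 16 h at 37C. CCF4-AM substrate added 2 h at room temperature; 460/530 nm emission ratio fitted upward versus DMSO.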

[9] = Tanguay_ZF_120hpf_MORT_legacy: (Legacy) Oregon State University Tanguay Lab 120 Hour Post-fertilization zebrafish Assay for Mortality (AID 2283633);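 on AC50: fitted as increase in binary mortality versus DMSO negative control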
Procedure, shortened: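 Dechorionated Tropical 5D wild-type zebrafish embryos, one per well from 6 hpf, static exposure in 0.64% DMSO at 28C until 120 hpf. Mortality scored as binary by brightfield microscopy at 24 and 120 hpf.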

[10] = Tanguay_ZF_120hpf_YSE_legacy: (Legacy) Oregon State University Tanguay Lab 120 Hour Post-fertilization zebrafish Assay for Yolk Sac Edema (AID 2283634);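 on AC50: actives raise the incidence of yolk sac edema above the DMSO baseline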
Procedure, shortened: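 Dechorionated Tropical 5D wild-type zebrafish embryos were exposed statically, one per well, from 6 to 120 hpf at 28C in 0.64% DMSO. Yolk sac edema was scored present/absent by brightfield at 120 hpf, and dead embryos were excluded.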

[11] = Tanguay_ZF_120hpf_AXIS_legacy: (Legacy) Oregon State University Tanguay Lab 120 Hour Post-fertilization zebrafish Assay for Body Axis Malformation (AID 2283635);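 on AC50: potency for an increased fraction of larvae scored with body axis malformation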
Procedure, shortened: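 Dechorionated wild-type Tropical 5D zebrafish embryos, one per well, statically exposed from 6 hpf to 120 hpf at 28C in 0.64% DMSO final. Body axis malformation scored present/absent by brightfield microscopy at 120 hpf; dead embryos excluded.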

[12] = Tanguay_ZF_120hpf_EYE_legacy: (Legacy) Oregon State University Tanguay Lab 120 Hour Post-fertilization zebrafish Assay for Eye Malformation (AID 2283636);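 further: binary presence or absence of eye malformation scored by brightfield in 120 hpf larvae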
Procedure, shortened: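 5D wild-type embryos, pronase-dechorionated at 4 hpf; static exposure 6–120 hpf, 28C, dark; DMSO 0.64% final; 5uM trimethyltin chloride positive control. Binary eye-defect scoring at 120 hpf; dead embryos not scored.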

[13] = Tanguay_ZF_120hpf_SNOU_legacy: (Legacy) Oregon State University Tanguay Lab 120 Hour Post-fertilization zebrafish Assay for Snout Malformation (AID 2283637)
Procedure, shortened: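 Binary brightfield scoring of snout malformation at 120 hpf. Dechorionated 5D wild-type embryos, one per well, static exposure from 6 hpf at 28C, sealed and dark; final DMSO 0.64% (vol/vol), DMSO as baseline; 5uM trimethyltin chloride positive control.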

[14] = Tanguay_ZF_120hpf_JAW_legacy: (Legacy) Oregon State University Tanguay Lab 120 Hour Post-fertilization zebrafish Assay for Jaw Malformation (AID 2283638);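 on AC50: active means more embryos with jaw malformation than DMSO controls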
Procedure, shortened: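 Dechorionated Tropical 5D wild-type zebrafish embryos, one per well, exposed statically from 6 hpf to 120 hpf at 28C in 0.64% DMSO. Jaw malformation was scored by brightfield microscopy as present or absent. It was not scored in dead embryos.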

[15] = Tanguay_ZF_120hpf_OTIC_legacy: (Legacy) Oregon State University Tanguay Lab 120 Hour Post-fertilization zebrafish Assay for Otic Vesicle Malformation (AID 2283639)
Procedure, shortened: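 Wild-type zebrafish larvae, whole-embryo exposure from early stage to 120 hpf at 28C. Binary brightfield scoring of otic vesicle morphology, fitted in the positive direction against the DMSO baseline.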

[16] = Tanguay_ZF_120hpf_PE_legacy: (Legacy) Oregon State University Tanguay Lab 120 Hour Post-fertilization zebrafish Assay for Pericardial Edema (AID 2283640);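 on AC50: potency for increased incidence of pericardial edema versus DMSO baseline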
Procedure, shortened: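 Tropical 5D wild-type zebrafish embryos were statically exposed until 120 hpf at 28C, with 0.64% DMSO final. Pericardial edema was scored by brightfield as present or absent; endpoints were not scored in dead embryos.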

[17] = Tanguay_ZF_120hpf_BRAI_legacy: (Legacy) Oregon State University Tanguay Lab 120 Hour Post-fertilization zebrafish Assay for Brain Malformation (AID 2283641)
Procedure, shortened: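 Tropical 5D wild-type zebrafish embryos exposed statically until 120 hpf at 28C, 0.64% DMSO final, sealed and dark. Brain malformation scored present/absent by brightfield at 120 hpf; dead embryos excluded. Trimethyltin chloride 5uM positive control.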

[18] = Tanguay_ZF_120hpf_SOMI_legacy: (Legacy) Oregon State University Tanguay Lab 120 Hour Post-fertilization zebrafish Assay for Somite Malformation (AID 2283647)
Procedure, shortened: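 Dechorionated Tropical 5D wild-type zebrafish embryos, one per well from 6 hpf, statically exposed at 28C to 120 hpf in 0.64% DMSO; somite malformation scored present/absent by brightfield; trimethyltin 5 uM positive control; dead embryos not scored.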

[19] = Tanguay_ZF_120hpf_PFIN_legacy: (Legacy) Oregon State University Tanguay Lab 120 Hour Post-fertilization zebrafish Assay for Pectoral Fin Malformation (AID 2283648);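 further: each larva judged yes or no for fin defect by brightfield with dead larvae skipped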
Procedure, shortened: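 Binary pectoral fin malformation call at 120 hpf by brightfield microscopy; 5D wild-type zebrafish, chorion removed at 4 hpf, one embryo per well from 6 hpf, static exposure at 28C; DMSO (0.64% final) as baseline.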

[20] = ATG_XTT_Cytotoxicity: Cytotoxicity Assessment in the Attagene TRANS-FACTORIAL HepG2 Assay (AID 2283584)
Procedure, shortened: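 HepG2 cells transiently transfected with GAL4-UAS multiple reporter units, dosed 24 h; cytotoxicity read by XTT as loss of signal versus DMSO baseline.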

Measured: AC50

Sequence of Cellular tumor antigen p53 (Homo sapiens) (P04637 whole entry, looked up): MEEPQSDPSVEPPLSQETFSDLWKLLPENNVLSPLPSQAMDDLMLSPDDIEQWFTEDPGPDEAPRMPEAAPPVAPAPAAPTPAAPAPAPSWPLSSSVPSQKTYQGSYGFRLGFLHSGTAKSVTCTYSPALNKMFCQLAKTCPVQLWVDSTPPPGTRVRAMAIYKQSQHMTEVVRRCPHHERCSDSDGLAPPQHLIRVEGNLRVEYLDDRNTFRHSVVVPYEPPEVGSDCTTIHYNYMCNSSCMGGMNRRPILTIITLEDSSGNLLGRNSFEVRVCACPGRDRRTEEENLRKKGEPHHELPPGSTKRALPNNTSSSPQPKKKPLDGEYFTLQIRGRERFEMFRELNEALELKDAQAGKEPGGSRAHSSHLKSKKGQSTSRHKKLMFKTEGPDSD

NC(=O)c1nc(-c2cccc(-c3cc(F)ccc3OCC(F)(F)C(F)(F)F)c2)n[nH]1
active: [1] 65.9 µM | [2] 79.6 µM | [3] 74 µM | [4] 87.4 µM | [5] 70.5 µM | [6] 86.6 µM | [7] 72.7 µM | [8] 86.3 µM | [10] 26.8 µM | [11] 25.9 µM | [12] 9.38 µM | [13] 25.8 µM | [14] 28.7 µM | [15] 27.8 µM | [16] 28.1 µM | [17] 26 µM | [18] 25.8 µM | [19] 24.8 µM
inactive: [9]

CCCOC(=O)c1cc(O)c(O)c(O)c1
not listed: [20]
inactive: all other assays above

CC1=CC(=O)/C(=C(/C)O)C(=O)O1
not listed: [1] | [2] | [5] | [12] | [13] | [18] | [20]
inactive: all other assays above

CC[C@H](NC(=O)c1cc(F)ccc1NS(=O)(=O)c1cccc2cccnc12)c1ccccc1
active: [8] 67.2 µM
not listed: [7] | [10] | [12] | [18] | [20]
inactive: all other assays above

O=C(O)c1ccccc1C(=O)OCc1ccccc1
not listed: [5] | [12] | [14] | [18]
inactive: all other assays above

NCc1cccc(C2CCN(C(=O)c3ccc(C#Cc4ccccc4F)o3)CC2)c1
active: [1] 68.9 µM | [2] 86.2 µM | [3] 72.2 µM | [4] 86.8 µM | [5] 65.6 µM | [6] 82.9 µM | [8] 84.4 µM | [9] 12 µM
not listed: [19] | [20]
inactive: all other assays above
